Experimental data from PubChem BioAssay (EPA / NIEHS).
Calls of active or inactive are those of the source. Rule for the calls: active = hit-call score of the fitted dose curve at least 0.9, where 1 is the maximum; inactive = score below 0.9.

assay: ATG_SREBP_CIS: Attagene CIS-FACTORIAL HepG2 Assay for human Sterol Regulatory Element Binding (SREBP) (AID 2282962); settings: HepG2 Attagene cis-factorial SREBP reporter, mRNA; actives raise or lower the signal
Procedure: ATG_CIS is a cell-based, multiplexed-readout assay that uses HepG2, a human liver cell line, with measurements taken at 24 hours after chemical dosing in a 24-well plate.ATG_SREBP_CIS is one of 52 assay component(s) measured or calculated from the ATG_CIS assay. It is designed to make measurements of mRNA induction, a form of inducible reporter, as detected with fluorescence intensity signals by Reverse transcription polymerase chain reaction (RT-PCR) and Capillary electrophoresis technology.Data from the assay component ATG_SREBP_CIS was analyzed into 1 assay endpoint. This assay endpoint, ATG_SREBP_CIS, was analyzed with bidirectional fitting relative to DMSO as the negative control and baseline of activity. Using a type of inducible reporter, measures of mRNA for gain or loss-of-signal activity can be used to understand the reporter gene at the transcription factor-level as they relate to the gene SREBF1. Furthermore, this assay endpoint can be referred to as a primary readout, because this assay has produced multiple assay endpoints where this one serves a reporter gene function. To generalize the intended target to other relatable targets, this assay endpoint is annotated to the dna binding intended target family, where the subfamily is basic helix-loop-helix leucine zipper.
Human liver HepG2 cells are transiently transfected with multiple reporter transcription units (MRTUs) in 6-well plates using FuGene 6 reagent (Roche; 3 ml FuGene/1 mg DNA). The MRTU constructs are regulated by a cis-regulating element (promoter). […] A major difference between the CIS and TRANS system is that in CIS activities of endogenous TFs are measured, whereas the TRANS assay evaluates changes in activities of exogenous, chimeric NR-Gal4 proteins. […] At the end of 24 hour incubation, total RNA was isolated using TriZol reagent (Invitrogen). The isolated RNA is then reverse-transcribed using oligo(dT) primer and Mo-MLV reverse transcriptase (Invitrogen) with DNAse I (Ambion) treatment for 30 min. The one-tenth of the produced cDNA was amplified by PCR using Taq DNA polymerase (Invitrogen) and two reporter sequence-specific primers. The PCR products were fluorescently labeled by primer extension with 6-arboxyfluorescein (6-FAM) 5'-labeled reporter sequence-specific primer (2 min at 95 C, 20 s at 68 C and 10 min at 72 C) and these products were digested with 5U of HpaI (New England Biolabs) for 2h at 37 C. The fragments were purified using Qiaquick PCR columns (Qiagen), analyzed on an ABI 3130xL genetic analyzer (Applied Biosystems) with peak positions identified by using a set of X-rhodamine (ROX)-labeled MapMarker1000 molecular weight standards (BioVentures). The raw capillary electrophoresis data was processed using Attagraph software (Attagene).

Compound	outcome	AC50
CCCCNc1ccc(NCCCC)c2c1C(=O)c1ccccc1C2=O	inactive	–
c1ccc(CCCc2ccncc2)cc1	inactive	–
Nc1ccc2cc3ccccc3cc2c1	inactive	–
CC1(C)S[C@@H]2[C@H](NC(=O)COc3ccccc3)C(=O)N2[C@H]1C(=O)O	inactive	–
CCCNC(=O)NS(=O)(=O)c1ccc(Cl)cc1	inactive	–
N=c1ccn2c(n1)O[C@H]1[C@H](O)[C@@H](CO)O[C@H]12	inactive	–
Cc1ccc2c(c1)C(=O)c1ccccc1C2=O	inactive	–
CCc1nccnc1C	inactive	–
C=CC(=O)NC(C)(C)CS(=O)(=O)O	inactive	–
CCc1c(C(=O)O)c(=O)cnn1-c1ccc(Cl)cc1	inactive	–
c1ccc(-c2ccccn2)nc1	inactive	–
CCCCC(CC)COC(=O)c1ccccc1 (stereo not given)	inactive	–
O=c1n(CCO)c(=O)n(CCO)c(=O)n1CCO	inactive	–
CO[Si](CCC1CCC2OC2C1)(OC)OC (stereo not given)	inactive	–
CN1C(=O)N(C)C(O)C1O (stereo not given)	inactive	–
CCOc1nc(F)cc2nc(S(=O)(=O)Nc3c(Cl)cccc3C(=O)OC)nn12	inactive	–
Cc1cc(C)c(C)cc1C	inactive	–
NC(=O)C1CO1 (stereo not given)	inactive	–
CCCCCCCCCCCSCC(=O)O	–	25.1 µM (active)
C=CC(C)(CCC=C(C)C)OC(=O)C(C)C (stereo not given)	inactive	–

Compound	outcome	AC50
CCOC(=O)N1CCC(=C2c3ccc(Cl)cc3CCc3cccnc32)CC1	inactive	–
COCCCOCCCOC	inactive	–
CC1(C)[C@H]2CC[C@]1(C)C(=O)C2	inactive	–
C=C(C)C(=O)OCCOc1ccccc1	inactive	–
CC(C)COC(=O)C=Cc1ccccc1	inactive	–
CC(C)c1ccc2c(c1)CC[C@H]1[C@](C)(CN)CCC[C@]21C	inactive	–
Cc1cccc(OCCOc2cccc(C)c2)c1	inactive	–
C=C(C)C(=O)OCCO	inactive	–
CN(C)c1ccc(C(=N)c2ccc(N(C)C)cc2)cc1	inactive	–
Cn1c([N+](=O)[O-])cnc1COC(N)=O	inactive	–
Nc1ccc(Cl)cc1Cl	inactive	–
CCO[Si](CCCN=C=O)(OCC)OCC	inactive	–
CC(=O)Nc1nnc(S(N)(=O)=O)s1	inactive	–
O=S(=O)(O)c1cc(S(=O)(=O)O)c2ccc3c(S(=O)(=O)O)cc(S(=O)(=O)O)c4ccc1c2c43	inactive	–
COC(=O)c1cc(Cl)ccc1[N+](=O)[O-]	inactive	–
C1=Cc2ccccc2C1	inactive	–
O=C1CCCCCN1SSN1CCCCCC1=O	–	161 µM (active)
COc1cc(C)ccc1C(C)C	inactive	–
O=S(=O)(O)CC(O)CCl (stereo not given)	inactive	–
O=C1C(N(CO)C(=O)NCO)N(CO)C(=O)N1CO (stereo not given)	inactive	–
